Data published in PubChem BioAssay (NCATS).
Records with an inconclusive call do not appear. A call without a number means that no potency is given here. Activity calls are given as the source filed them. Unless noted, calls follow the shape of the dose curve; as a rule, active = well fitted curve in the direction sought with a large enough effect; inconclusive = small, poorly fitted or top-dose-only effect, or another doubt; inactive = no such curve, though single readings can be large; an effect the other way counts as inactive or inconclusive.

Assays:
[1] = molecular target: M-phase phosphoprotein 8 (Homo sapiens) (UniProt Q99549); assay: qHTS Validation Assay for Inhibitors for MPP8 Chromodomain Interactions with Methylated Histone Tails (AID 488949); also: nearly all actives have a fitted effect of over 55% in size; also: potency is read from the fitted curve at half-maximal effect
Method in brief: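 AlphaScreen read-out: streptavidin donor and nickel chelate acceptor beads (final 10 ug/mL), 30 min in the dark at RT. Complex of 50 nM MPP8 and 50 nM b-H3(1-18)K9me3 peptide had been exposed to compounds for 30 min beforehand.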

[2] = molecular target: Chromobox protein homolog 1 (Homo sapiens) (UniProt P83916); assay: qHTS Validation Assay for Inhibitors of HP1-beta Chromodomain Interactions with Methylated Histone Tails (AID 488953); also: nearly all actives have a fitted effect of over 50% in size; also: potency is read from the fitted curve at half-maximal effect
Sequence of Chromobox protein homolog 1 (Homo sapiens) (P83916 whole entry, looked up): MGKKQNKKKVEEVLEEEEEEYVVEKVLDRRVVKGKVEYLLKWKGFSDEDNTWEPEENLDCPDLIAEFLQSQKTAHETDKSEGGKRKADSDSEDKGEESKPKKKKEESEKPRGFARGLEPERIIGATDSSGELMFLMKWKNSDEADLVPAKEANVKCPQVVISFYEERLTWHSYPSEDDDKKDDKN
Method in brief: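 HP1-beta (50 nM) preformed 30 min with biotinylated H3(1-18)K9me3 peptide (50 nM) in PBS pH 7.4, 0.01% Tween-20. Compounds added for 30 min at room temperature. Complex disruption read by AlphaScreen with streptavidin donor/nickel chelate acceptor beads (10 ug/mL each).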

[3] = molecular target: Methanococcus maripaludis chaperonin (MmCpn) (UniProt Q6LX38); assay: High-Throughput Screening for Modulators of Cytosolic Chaperonin Activity: MmCpn Primary Screen (AID 488978);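 also: 50 nM MmCpn enzyme hydrolysing 30 µM ATP at 37 °C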
Sequence of Methanococcus maripaludis chaperonin (MmCpn) (Q6LX38 1-543): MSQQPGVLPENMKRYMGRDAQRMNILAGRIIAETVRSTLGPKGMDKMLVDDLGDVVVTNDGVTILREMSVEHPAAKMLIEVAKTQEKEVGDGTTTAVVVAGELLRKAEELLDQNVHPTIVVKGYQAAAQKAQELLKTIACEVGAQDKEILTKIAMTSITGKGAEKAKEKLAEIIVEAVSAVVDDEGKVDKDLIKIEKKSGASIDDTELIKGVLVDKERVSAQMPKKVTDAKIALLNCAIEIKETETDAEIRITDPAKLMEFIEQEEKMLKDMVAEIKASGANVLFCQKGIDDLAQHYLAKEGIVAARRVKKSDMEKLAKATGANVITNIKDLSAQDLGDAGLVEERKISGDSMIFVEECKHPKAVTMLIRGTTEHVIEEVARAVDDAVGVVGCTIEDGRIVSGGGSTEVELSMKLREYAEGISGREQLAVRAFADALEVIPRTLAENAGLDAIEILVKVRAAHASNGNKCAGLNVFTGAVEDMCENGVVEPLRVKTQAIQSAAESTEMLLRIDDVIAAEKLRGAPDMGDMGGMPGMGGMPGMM
Method in brief: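 ADP formation read by HTRF Transcreener, 665/590 nm emission after 320 nm excitation. Enzyme: archaeal chaperonin at 50 nM final; substrate ATP 30 uM final; 10 min, 37C, after 5 min compound preincubation at RT.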

[4] = molecular target: Transient receptor potential cation channel subfamily V member 1 (Homo sapiens) (UniProt Q8NER1); assay: HTS Assay for Compounds that Act as Enhancers of the Vanilloid Receptor 1 (AID 488979)
Sequence of Transient receptor potential cation channel subfamily V member 1 (Homo sapiens) (Q8NER1 whole entry, looked up): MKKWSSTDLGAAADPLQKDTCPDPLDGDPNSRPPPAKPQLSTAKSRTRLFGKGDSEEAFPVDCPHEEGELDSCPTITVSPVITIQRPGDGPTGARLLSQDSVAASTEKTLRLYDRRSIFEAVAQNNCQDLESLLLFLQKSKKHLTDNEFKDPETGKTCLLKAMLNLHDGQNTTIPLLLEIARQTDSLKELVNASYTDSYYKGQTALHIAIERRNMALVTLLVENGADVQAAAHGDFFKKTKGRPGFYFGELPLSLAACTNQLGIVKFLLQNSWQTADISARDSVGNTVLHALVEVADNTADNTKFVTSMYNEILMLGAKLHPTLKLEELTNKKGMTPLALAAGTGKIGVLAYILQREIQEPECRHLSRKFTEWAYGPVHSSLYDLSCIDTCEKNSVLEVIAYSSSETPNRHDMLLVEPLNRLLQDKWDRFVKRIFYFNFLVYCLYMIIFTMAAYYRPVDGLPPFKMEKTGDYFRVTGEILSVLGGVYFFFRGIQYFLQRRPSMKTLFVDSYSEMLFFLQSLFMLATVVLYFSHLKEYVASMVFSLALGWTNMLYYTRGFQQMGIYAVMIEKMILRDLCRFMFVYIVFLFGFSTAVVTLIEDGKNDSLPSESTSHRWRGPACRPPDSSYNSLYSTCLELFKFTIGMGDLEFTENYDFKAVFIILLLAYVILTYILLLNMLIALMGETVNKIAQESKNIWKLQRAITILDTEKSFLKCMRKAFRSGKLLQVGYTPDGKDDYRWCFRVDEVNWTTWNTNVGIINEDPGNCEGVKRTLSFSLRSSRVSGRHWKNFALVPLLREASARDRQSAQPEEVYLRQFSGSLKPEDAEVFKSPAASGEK
Method in brief: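 TRPV1 cells loaded with Fluo-8 calcium dye; compound added and Ca2+ signal (ex 480/em 520 nm) followed 3 min, then capsaicin at EC20 added and read 2 more min to detect enhancement.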

[5] = molecular target: Thyrotropin receptor (Homo sapiens) (UniProt P16473); assay: qHTS Assay for Antagonists of the Thyroid Stimulating Hormone Receptor (AID 488980); also: series mostly up to about 58 µM
Sequence of Thyrotropin receptor (Homo sapiens) (P16473 whole entry, looked up): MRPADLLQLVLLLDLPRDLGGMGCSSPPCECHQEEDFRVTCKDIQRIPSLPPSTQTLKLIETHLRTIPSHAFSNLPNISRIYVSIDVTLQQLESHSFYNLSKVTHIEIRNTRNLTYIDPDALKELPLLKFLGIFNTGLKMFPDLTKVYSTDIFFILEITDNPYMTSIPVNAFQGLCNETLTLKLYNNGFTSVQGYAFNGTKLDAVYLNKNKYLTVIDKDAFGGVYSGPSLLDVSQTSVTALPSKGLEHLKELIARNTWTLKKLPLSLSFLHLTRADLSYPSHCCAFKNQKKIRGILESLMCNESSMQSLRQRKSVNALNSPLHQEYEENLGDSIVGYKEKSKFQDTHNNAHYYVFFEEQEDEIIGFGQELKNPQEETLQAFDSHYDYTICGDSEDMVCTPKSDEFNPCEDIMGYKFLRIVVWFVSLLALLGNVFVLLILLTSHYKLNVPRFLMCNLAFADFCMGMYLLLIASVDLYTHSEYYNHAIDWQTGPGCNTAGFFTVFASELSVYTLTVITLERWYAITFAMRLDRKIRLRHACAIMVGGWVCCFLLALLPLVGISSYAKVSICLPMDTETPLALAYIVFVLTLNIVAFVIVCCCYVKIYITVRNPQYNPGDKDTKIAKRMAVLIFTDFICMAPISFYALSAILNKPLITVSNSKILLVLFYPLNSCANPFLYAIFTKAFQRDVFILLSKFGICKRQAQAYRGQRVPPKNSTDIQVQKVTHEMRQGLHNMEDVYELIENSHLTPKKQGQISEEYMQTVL
Method in brief: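 TSHR-HEK293 cells; 70 uM RO 20-1724 PDE inhibitor; compound + EC80 TSH (4 nM final); anti-cAMP cryptate antibody/cAMP-d2 in lysis buffer, 30 min RT; HTRF 665/620 nm read.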

[6] = molecular target: D(1A) dopamine receptor (Homo sapiens) (UniProt P21728); assay: HTS Assay for Allosteric Agonists of the Human D1 Dopamine Receptor: Primary Screen for Agonists (AID 488981); also: potency is read from the fitted curve at half-maximal effect
Sequence of D(1A) dopamine receptor (Homo sapiens) (P21728 whole entry, looked up): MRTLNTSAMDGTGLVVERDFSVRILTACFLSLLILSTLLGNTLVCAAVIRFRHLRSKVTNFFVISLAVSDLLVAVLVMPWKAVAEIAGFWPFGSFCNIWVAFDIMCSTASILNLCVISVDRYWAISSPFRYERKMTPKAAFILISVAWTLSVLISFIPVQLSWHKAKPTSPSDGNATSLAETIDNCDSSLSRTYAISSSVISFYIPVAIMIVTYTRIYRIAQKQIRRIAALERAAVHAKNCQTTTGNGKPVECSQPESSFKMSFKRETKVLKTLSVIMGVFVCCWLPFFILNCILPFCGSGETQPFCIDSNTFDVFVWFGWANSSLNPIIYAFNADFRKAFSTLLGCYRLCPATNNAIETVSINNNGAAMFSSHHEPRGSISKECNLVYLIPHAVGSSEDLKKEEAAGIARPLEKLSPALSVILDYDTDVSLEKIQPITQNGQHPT
Method in brief: (§1)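 Tetracycline-induced HEK293 Trex D1 cells with forced coupling to calcium, loaded with no-wash calcium dye; kinetic fluorescence read 180 s after compound addition for agonism, then a further 180 s after an EC20 dopamine challenge for potentiation.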

[7] = molecular target: D(1A) dopamine receptor (Homo sapiens) (UniProt P21728); assay: HTS Assay for Allosteric Agonists of the Human D1 Dopamine Receptor: Primary Screen for Potentiators (AID 488982)
Method in brief: as §1

[8] = molecular target: D(1A) dopamine receptor (Homo sapiens) (UniProt P21728); assay: HTS Assay for Allosteric Agonists of the Human D1 Dopamine Receptor: Primary Screen for Antagonists (AID 488983);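 also: calcium flux response to an EC80 dopamine challenge measured with no-wash dye; nearly all actives have a fitted effect of over 65% in size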; also: potency is read from the fitted curve at half-maximal effect
Method in brief: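 Tetracycline-induced HEK293 T-REx D1 line, force-coupled to calcium flux, read with no-wash calcium dye. Compound added after 10 s baseline, read 180 s for agonism, then EC80 dopamine added and read a further 180 s.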

[9] = molecular target: Thyrotropin-releasing hormone receptor (Homo sapiens) (UniProt P34981); assay: qHTS for Small Molecule Agonists and Allosteric Enhancers of Human TRH Receptor: Validation Screen for Agonists (AID 493127;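 active = calcium activation more than 3 SD above the typical response in the agonist read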); settings: TRH receptor agonist cell assay; at 2 µM; stronger effect = higher value
Method in brief: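 TRHR cells loaded with fluo-8 calcium dye; FDSS kinetic fluorescence (Ex 480/Em 530) read at 1 s/cycle after 23 nL compound addition. Agonist-mode calcium response recorded before the 10 nM TRH (EC20) addition.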

[10] = Nrf2 qHTS screen for inhibitors: Validation (AID 493153; active = well fitted inhibition curve with a large enough effect in the main read-out, with a control signal flat, not every such curve was filed as active); settings: Potency: luciferase luminescence; viability change: measured here: cytotoxicity max response
Method in brief: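 A549 cells carrying ARE-firefly luciferase reporter, 5000 cells/well in 5% FBS OPTI-MEM, treated with compound over a concentration series for 18-24 h at 37 C. Luciferase luminescence gave Nrf2 activity; CellTiter-Fluor fluorescence gave viability.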

[11] = Validation screen for small molecules that induce DNA re-replication in SW480 colon adenocarcinoma cells (AID 504364)
Method in brief: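 SW480 cells (250/well) exposed 48 h at 37 C, 5% CO2, then Hoechst-stained 40 min. Nuclear DNA content imaged by fluorescence scanning (405 nm excitation, 500-530 nm emission); re-replication scored as increased nuclei with elevated intensity.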

[12] = molecular target: Peptidyl-prolyl cis-trans isomerase NIMA-interacting 1 (Homo sapiens) (UniProt Q13526); assay: qHTS Validation Assay to Find Inhibitors of Pin1 (AID 504536; active = well fitted inhibition curve with a large enough effect in the polarisation, with a control signal flat, not every such curve was filed as active; the % refers to the polarisation)
Method in brief: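 Fluorescence polarization competition: compounds (titration) displace HiFluor-488-labeled Pin1-1b peptide from Pin1 (0.3 uM final) in pH 7.5 HEPES buffer with DTT, 10 min at room temperature; %Activity normalized to no-enzyme wells, curves fitted.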

[13] = molecular target: Flap endonuclease 1 (Homo sapiens) (UniProt P39748); assay: qHTS Validation Assay for the Inhibitors of Human Flap endonuclease 1 (FEN1) (AID 488816); also: potency is read from the fitted curve at half-maximal effect
Method in brief: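 Human FEN1 (10 nM) preincubated 15 min at room temperature with compounds, then flap DNA substrate added at 50 nM final. Fluorescence read at 0 and 15 min; concentration-response fitted with four-parameter Hill equation.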

[14] = Validation screen for small molecules that induce genotoxicity in human embryonic kidney (HEK293T) cells expressing luciferase-tagged ELG1 (AID 493106)
Method in brief: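 HEK293T cells expressing luciferase-tagged ELG1, 2,000 cells/well, exposed to compound 16 hr at 37 °C, 5% CO2. Luciferase read after ONE-Glo, 30 min at room temperature; increased signal indicates genetic stress.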

[15] = molecular target: ATPase family AAA domain-containing protein 5 (Homo sapiens) (UniProt Q96QE3); assay: Validation screen for small molecules that inhibit ELG1-dependent DNA repair in human embryonic kidney (HEK293T) cells expressing luciferase-tagged ELG1 (AID 493107); also: nearly all actives have a fitted effect of over 70% in size; also: potency is read from the fitted curve at half-maximal effect
Sequence of ATPase family AAA domain-containing protein 5 (Homo sapiens) (Q96QE3 whole entry, looked up, the tested form may be a part): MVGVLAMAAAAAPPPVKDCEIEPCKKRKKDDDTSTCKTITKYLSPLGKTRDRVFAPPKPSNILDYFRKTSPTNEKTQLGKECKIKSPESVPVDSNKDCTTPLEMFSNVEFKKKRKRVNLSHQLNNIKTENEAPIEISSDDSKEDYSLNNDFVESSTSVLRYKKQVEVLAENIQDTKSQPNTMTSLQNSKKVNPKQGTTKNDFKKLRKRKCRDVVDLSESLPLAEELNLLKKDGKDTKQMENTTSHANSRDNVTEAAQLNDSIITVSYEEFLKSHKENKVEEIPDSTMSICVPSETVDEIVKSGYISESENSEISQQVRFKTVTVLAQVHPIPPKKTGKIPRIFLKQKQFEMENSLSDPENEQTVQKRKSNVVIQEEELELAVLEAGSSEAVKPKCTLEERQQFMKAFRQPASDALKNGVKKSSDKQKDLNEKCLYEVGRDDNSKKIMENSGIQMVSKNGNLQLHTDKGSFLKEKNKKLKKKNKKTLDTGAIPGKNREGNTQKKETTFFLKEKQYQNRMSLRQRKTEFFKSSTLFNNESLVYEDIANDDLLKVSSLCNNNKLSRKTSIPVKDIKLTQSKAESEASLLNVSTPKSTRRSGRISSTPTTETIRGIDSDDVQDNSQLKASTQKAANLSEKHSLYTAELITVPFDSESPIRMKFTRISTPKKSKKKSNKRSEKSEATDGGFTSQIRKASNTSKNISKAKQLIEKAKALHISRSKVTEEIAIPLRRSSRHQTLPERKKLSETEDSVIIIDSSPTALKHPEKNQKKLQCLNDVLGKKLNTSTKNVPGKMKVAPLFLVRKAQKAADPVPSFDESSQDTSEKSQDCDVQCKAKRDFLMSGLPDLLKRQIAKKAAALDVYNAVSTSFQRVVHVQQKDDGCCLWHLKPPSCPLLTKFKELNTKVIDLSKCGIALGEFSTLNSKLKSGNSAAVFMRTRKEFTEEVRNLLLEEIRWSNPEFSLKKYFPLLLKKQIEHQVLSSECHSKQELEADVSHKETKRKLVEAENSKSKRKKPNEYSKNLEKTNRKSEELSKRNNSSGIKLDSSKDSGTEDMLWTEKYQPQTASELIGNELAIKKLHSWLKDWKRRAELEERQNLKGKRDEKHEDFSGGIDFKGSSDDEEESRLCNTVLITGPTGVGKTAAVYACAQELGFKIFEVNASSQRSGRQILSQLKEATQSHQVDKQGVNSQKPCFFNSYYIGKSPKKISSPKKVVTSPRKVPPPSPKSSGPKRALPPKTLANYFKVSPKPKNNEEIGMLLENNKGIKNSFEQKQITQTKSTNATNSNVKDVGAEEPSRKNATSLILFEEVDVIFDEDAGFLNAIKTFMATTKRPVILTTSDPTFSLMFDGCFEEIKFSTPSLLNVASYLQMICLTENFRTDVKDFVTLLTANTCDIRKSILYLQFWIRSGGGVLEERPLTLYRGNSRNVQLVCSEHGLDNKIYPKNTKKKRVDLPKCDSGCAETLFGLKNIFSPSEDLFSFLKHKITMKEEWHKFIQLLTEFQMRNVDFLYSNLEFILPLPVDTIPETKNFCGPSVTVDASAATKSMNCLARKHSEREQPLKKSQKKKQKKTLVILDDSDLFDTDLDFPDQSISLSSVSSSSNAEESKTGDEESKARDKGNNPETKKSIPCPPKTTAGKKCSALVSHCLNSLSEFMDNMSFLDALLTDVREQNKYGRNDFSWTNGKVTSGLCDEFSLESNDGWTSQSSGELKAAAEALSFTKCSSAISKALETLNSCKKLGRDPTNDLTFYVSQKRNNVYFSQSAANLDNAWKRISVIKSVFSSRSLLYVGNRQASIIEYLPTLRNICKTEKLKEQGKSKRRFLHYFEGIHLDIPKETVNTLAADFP
Method in brief: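 HEK293T cells expressing luciferase-tagged ELG1, 2,000 per well, treated with 5-fluorouridine plus compound for 16 h at 37 C. ONE-Glo luminescence after 30 min at room temperature reports ELG1 reporter level.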

[16] = molecular target: Galactokinase (Homo sapiens) (UniProt P51570); assay: qHTS Validation Assay for Inhibitors of Human Galactokinase (GALK) (AID 493189)
Method in brief: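 Luminescence from leftover ATP (Kinase-Glo Plus, 10 min) served as read-out after a 1 h room-temperature reaction of 5 nM GALK, 100 uM galactose and 35 uM ATP at pH8.0.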

[17] = molecular target: Phosphoglycerate kinase, glycosomal (Trypanosoma brucei brucei) (UniProt P07378); assay: qHTS Validation Assay to Find Inhibitors of Phosphoglycerate Kinase (AID 504547); also: potency is read from the fitted curve at half-maximal effect
Sequence of Phosphoglycerate kinase, glycosomal (Trypanosoma brucei brucei) (P07378 whole entry, looked up): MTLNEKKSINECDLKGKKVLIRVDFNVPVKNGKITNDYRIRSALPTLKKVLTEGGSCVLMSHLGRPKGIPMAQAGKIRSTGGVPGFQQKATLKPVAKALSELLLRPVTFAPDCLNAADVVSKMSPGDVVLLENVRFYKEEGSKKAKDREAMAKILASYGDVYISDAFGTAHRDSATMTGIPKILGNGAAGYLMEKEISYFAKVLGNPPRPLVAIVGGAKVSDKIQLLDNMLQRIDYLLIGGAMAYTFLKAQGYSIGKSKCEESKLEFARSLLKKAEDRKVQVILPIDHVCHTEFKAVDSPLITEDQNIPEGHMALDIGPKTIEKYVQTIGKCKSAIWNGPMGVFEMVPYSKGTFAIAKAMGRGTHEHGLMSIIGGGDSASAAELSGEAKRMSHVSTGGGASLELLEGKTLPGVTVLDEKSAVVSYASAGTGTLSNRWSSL
Method in brief: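 PGK activity was coupled to GAPDH (100nM final), which generates the unstable substrate 1,3-bisphosphoglycerate in-well. Reactions ran 60 minutes at room temperature in 100mM TEA pH 7.6, 5mM MgCl2, 0.01% Tween-20, then Kinase-Glo Plus luminescence was read.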

[18] = qHTS for Inhibitors of Cell Surface uPA Generation: Validation Assay (AID 493164)
Method in brief: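 RAW 264.7 cells (4000/well) were plated overnight, then exposed for 18 h at 37 C, 5% CO2 to compounds in a 7-point 1:5 titration (2.45 nM–38.3 uM final). Intracellular ATP was read by ATP-Lite luminescence.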

Row | Compound | Potency [1] | Potency [2] | outcome [3] | outcome [4] | outcome [5] | Potency [6] | Potency [7] | Potency [8] | activation [9] | Potency [10] | viability change [10] [%] | Potency [11] | Potency [12] | Potency [13] | Potency [14] | Potency [15] | outcome [16] | Potency [17] | outcome [18]
1 | O=C1C=CC(=O)C=C1 | inactive | inactive | inactive | inactive | inactive | inactive | inactive | inactive | 0.5% (inactive) | inactive | -5.52 | inactive | inactive | – | – | – | – | – | –
2 | C=CCN1C[C@@H](C)N([C@H](c2ccc(C(=O)N(CC)CC)cc2)c2cccc(OC)c2)C[C@@H]1C | inactive | – | inactive | inactive | inactive | inactive | – | inactive | 2.06% (inactive) | inactive | 4.14 | inactive | – | inactive | inactive | inactive | inactive | inactive | –
3 | COc1ccc2c(c1O)-c1cccc3c1[C@@H](C2)N(C)CC3 | – | – | inactive | – | – | inactive | inactive | 10 µM (active) | – | inactive | -4.97 | – | inactive | inactive | inactive | – | – | inactive | inactive
4 | NCC(O)c1cc(O)c(O)cc1F (configuration not stated) | 18.9 µM (active) | – | inactive | inactive | inactive | – | – | 2.51 µM (active) | 1.38% (inactive) | inactive | -0.467 | inactive | inactive | 2.67 µM (active) | – | – | inactive | 21.3 µM (active) | inactive
5 | CCN(CCCl)Cc1ccccc1Br | inactive | inactive | inactive | inactive | inactive | inactive | inactive | – | -8% (inactive) | – | – | inactive | inactive | – | inactive | – | inactive | inactive | inactive
6 | C/C(O)=C(\C#N)C(=O)Nc1cc(Br)ccc1Br | inactive | – | inactive | inactive | inactive | inactive | inactive | inactive | 0.0625% (inactive) | – | – | inactive | inactive | inactive | – | – | inactive | inactive | –
7 | C[N+]1(C)CCN(c2ccccc2)CC1 | inactive | – | inactive | inactive | inactive | inactive | – | inactive | 0.438% (inactive) | inactive | -2.09 | inactive | inactive | inactive | inactive | inactive | inactive | inactive | inactive
8 | CCCCCCC(C)(C)c1ccc([C@@H]2C[C@H](O)CC[C@H]2CCCO)c(O)c1 | inactive | – | inactive | inactive | inactive | inactive | – | inactive | 1.06% (inactive) | inactive | 3.03 | inactive | inactive | inactive | inactive | 16.4 µM (active) | inactive | inactive | inactive
9 | CN1C2CCC1CC(OC(c1ccccc1)c1ccccc1N)C2 (configuration not stated) | inactive | – | inactive | – | inactive | inactive | – | inactive | 1.44% (inactive) | inactive | -4.19 | inactive | inactive | inactive | inactive | inactive | inactive | inactive | inactive
10 | Nc1ccc(CCN2CCN(c3cccc(C(F)(F)F)c3)CC2)cc1 | inactive | – | inactive | inactive | – | inactive | inactive | – | 2.19% (inactive) | inactive | 0.0372 | inactive | inactive | inactive | inactive | inactive | inactive | inactive | –
11 | NC(=O)c1ccc(OCC(O)CN2CC=C(c3ccc(F)cc3)CC2)cc1 (configuration not stated) | inactive | – | inactive | inactive | inactive | inactive | inactive | – | 4.62% (inactive) | inactive | 16.7 | inactive | inactive | inactive | – | – | inactive | inactive | –
12 | C=CCN1CCc2cccc3c2[C@H]1Cc1ccc(O)c(O)c1-3 | – | 44.7 µM (active) | inactive | – | – | 0.794 µM (active) | – | 0.398 µM (active) | – | inactive | 1.3 | – | inactive | inactive | inactive | – | – | inactive | inactive
13 | CC(=O)c1c(O)c(C)c(O)c(Cc2c(O)c3c(c(C(=O)/C=C/c4ccccc4)c2O)OC(C)(C)C=C3)c1O | – | 12.6 µM (active) | inactive | inactive | inactive | inactive | inactive | inactive | 7.12% (inactive) | – | – | – | – | inactive | inactive | – | inactive | inactive | –
